FBPA Giardia inh: qHTS Assay for Inhibitors of Fructose-1,6-bisphosphate Aldolase from Giardia Lamblia. Potency, µM (titrated, usually from 59.6 µM), for the others: at the top dose activity, negative = inhibition, usual class: inhibitors. purified Giardia FBPA. 0.71% of 290,000 active. A8B2U2; further: potency means the concentration at half of the fitted maximal effect; on the % scale 0 is the no-effect control and ±100 the full control effect; nearly all actives have a fitted effect of over 55% in size
Target sequence (A8B2U2 whole entry, looked up): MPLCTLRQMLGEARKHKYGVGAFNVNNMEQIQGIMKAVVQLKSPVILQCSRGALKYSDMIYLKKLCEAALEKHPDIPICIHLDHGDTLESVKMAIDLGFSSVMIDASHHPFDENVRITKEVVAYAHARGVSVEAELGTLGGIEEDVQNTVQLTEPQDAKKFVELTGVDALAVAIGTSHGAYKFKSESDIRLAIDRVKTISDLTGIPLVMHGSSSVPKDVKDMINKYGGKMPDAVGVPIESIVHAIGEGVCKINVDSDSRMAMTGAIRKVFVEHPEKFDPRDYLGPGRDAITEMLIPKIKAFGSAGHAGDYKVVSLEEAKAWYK
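40 nM FBPA preincubated 10 min at RT with compound (up to 57.5 uM final), then substrate plus GAPDH/TPI/NAD/arsenate coupling and diaphorase/resazurin added. Fluorescence read after 20 min at RT, 525/598 nm.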
Shiga inhibitor: A qHTS for Small Molecule Inhibitors of Shiga Toxin | AID 2315, 2010 | Vero cells, Shiga toxin protein synthesis inhibition reporter | 9.2% of 290,000 active | inhibition, % at 38.7 µM; in the data active means inhibition mostly above about 28%, no sharp cut-off; inactive means mostly below about 43%; further: 0% is about no effect
Cycloheximide cs: Cycloheximide Counterscreen for Small Molecule Inhibitors of Shiga Toxin; cell reporter, cycloheximide protein synthesis inhibition counterscreen; AID 2314, 2010; max response, %; 12% of 300,000 active; in the data active means max response mostly above about 13%, no sharp cut-off; inactive means mostly below about 14%; further: read at 38.3 µM for the half of the compounds with a filed dose; 0% is about no effect
LmPK inh: qHTS Assay for Inhibitors of Leishmania Mexicana Pyruvate Kinase (LmPK); Potency, µM (top dose mostly 57.5 µM), for the others: top-dose activity change, negative = inhibition, actives largely listed as inhibitors; 0.37% of 290,000 active; purified LmPK, Kinase-Glo ATP luminescence, 1 h; further: potency means the concentration at half of the fitted maximal effect; on the % scale 0 is the no-effect control and ±100 the full control effect
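ATP generated from ADP (0.1 mM) and PEP (0.5 mM) by 0.1 nM LmPK over 1 h at room temperature (pH 7.2 imidazole buffer) was detected by coupled luciferase luminescence. Values were normalized to uninhibited and no-enzyme wells.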
Tb PYK inh: qHTS of Trypanosoma Brucei Inhibitors; TbPYK enzyme, Kinase-Glo Plus ATP luminescence, 45 min; Potency, µM (titrated, usually from 76.8 µM), inactives show at the top dose activity, negative = inhibition, hits mostly inhibitors; 0.12% of 410,000 active; AID 624173, 2012; further: potency means the concentration at half of the fitted maximal effect; on the % scale 0 is the no-effect control and ±100 the full control effect; nearly all actives have a fitted effect of over 50% in size
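In this concentration-response screen, enzyme-free wells defined baseline while DMSO plates tracked drift. Each reaction combined TbPYK, substrate, compound and 130 uM ADP for 45 min at room temperature. Kinase-Glo Plus luminescence gave the signal.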
RE007 growth inh: qHTS Assay for Inhibitors of the HIV-1 protein Vpr | S. pombe RE007 Vpr strain, BacTiter-Glo ATP luminescence, 24 h | Potency, µM (doses to about 92.2 µM), for the others: at the highest dose activity change, negative = less growth, most hits filed as inhibitors | 0.21% of 360,000 active | AID 651644, 2012; active means well fitted falling curve with a large enough effect; inconclusive means small, poorly fitted or top-dose-only effect; inactive means no such curve, though single readings can be large or run the other way; further: potency means the concentration at half of the fitted maximal effect; on the % scale 0 is the no-effect control and ±100 the full control effect; nearly all actives have a fitted effect of over 50% in size
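Fission yeast RE007 carrying one integrated HIV-1 vpr copy, seeded at OD 0.01 in PMG+AL medium with 23 nL pinned compound. Grown 24 h at 30 degrees; viability read by BacTiter-Glo luminescence after 5 min.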
Numbers without * were called inactive. The entries come from a sample that favours hits as a whole. Unless noted, the call rests on the fitted dose curve; in most records, active means well fitted curve in the direction sought with a large enough effect; inconclusive means small, poorly fitted or top-dose-only effect, or another doubt; inactive means no such curve, though single readings can be large; an effect the other way counts as inactive or inconclusive.

For Cc1ccc(O)c(N=CC2=C(O)c3ccccc3C2=O)c1 the results were FBPA Giardia inh -25%, Shiga inhibitor 109*, Cycloheximide cs 33*, LmPK inh 1%, Tb PYK inh 1% and RE007 growth inh 3%.
O=C(COCc1cc(-c2ccc3c(c2)OCO3)on1)Nc1cccc(O)c1 was read as Tb PYK inh -4%.
Screening CCN(CC)C(=O)Cn1cc(SCC(=O)NC2CCCCC2)c2ccccc21 returned Tb PYK inh -3% and RE007 growth inh -17%.
For COc1ccc(-c2nnn(CC(=O)N3CCOCC3)n2)cc1 the results were FBPA Giardia inh 2%, Shiga inhibitor -7, Cycloheximide cs -2, LmPK inh 8%, Tb PYK inh 1% and RE007 growth inh 21%.
Screening CC/C(=N\NC(=O)c1ccc2c(c1)OCO2)C12CC3CC(CC(C3)C1)C2 returned FBPA Giardia inh -8%, Shiga inhibitor 57*, Cycloheximide cs 26*, LmPK inh 1%, Tb PYK inh 1% and RE007 growth inh 8%.
`CCCCC(=O)Nc1cnc(NC(=O)c2ccco2)cc1C` gave FBPA Giardia inh -6%, Shiga inhibitor 64*, Cycloheximide cs 21*, LmPK inh -9%, Tb PYK inh -6% and RE007 growth inh 68%.
Cc1cc(C)c(C(=O)NC2CCCc3c2cnn3-c2ccc(C)c(C)c2)c(=O)[nH]1 (configuration not stated) was read as Shiga inhibitor 25, Cycloheximide cs 27*, LmPK inh 0%, Tb PYK inh 1% and RE007 growth inh 1%.
`CCOC(=O)c1cccc(NC(=O)N2Cc3ccccc3Oc3ncccc32)c1` gave Tb PYK inh 0%.
Screening COc1ccc(C(=O)NNC(=S)NC(=O)/C=C/c2cccs2)cc1 returned FBPA Giardia inh 1%, Shiga inhibitor 111*, Cycloheximide cs 37*, LmPK inh 25µM*, Tb PYK inh -10% and RE007 growth inh -12%.
Cc1c(C(=O)NC(=S)Nc2ccc(N3CCOCC3)cc2)cccc1[N+](=O)[O-] was read as FBPA Giardia inh -6%, Shiga inhibitor 43*, Cycloheximide cs 9.8*, LmPK inh 2%, Tb PYK inh -11% and RE007 growth inh -20%.
COC(=O)c1ccc(NC(=O)CCc2c(C)nc3ncnn3c2C)cc1 was read as FBPA Giardia inh -5%, Shiga inhibitor 14, Cycloheximide cs -3, LmPK inh 1%, Tb PYK inh -10% and RE007 growth inh -8%.
For O=C(CCn1c(=O)oc2ccccc21)Nc1ccc2c(c1)OCCO2 the results were FBPA Giardia inh -9%, Shiga inhibitor 80*, Cycloheximide cs 71*, LmPK inh 4%, Tb PYK inh -4% and RE007 growth inh -8%.
N[C@@H](COC(c1cccc(F)c1)c1ccccc1OCc1ccccc1)C(=O)O (some centres not stated) was read as FBPA Giardia inh -20%, Shiga inhibitor -6 and Cycloheximide cs -8.
For CCCC(=O)Nc1ccc2c(c1)nc(CCNC(=O)c1ccccc1)n2C the results were FBPA Giardia inh 3%, Shiga inhibitor -12, Cycloheximide cs -4, LmPK inh 4%, Tb PYK inh 1% and RE007 growth inh 1%.
For CCOC(=O)c1cccc(NC(=O)CCc2c(C)nn(-c3ccc(N4CCCC4)nn3)c2C)c1 the results were Tb PYK inh -6%.
`O=C(COC(=O)C1CC(=O)N(c2ccc3c(c2)OCCO3)C1)NC1CCCc2ccccc21` (configuration not stated) gave FBPA Giardia inh 3%, Shiga inhibitor 45*, Cycloheximide cs 20*, LmPK inh 1%, Tb PYK inh -8% and RE007 growth inh -14%.
